# Tested on: Toxoplasma gondii RH 2F1 tachyzoites (intracellular in HFF)
# Experiment: parasite survival relative to DMSO control; higher = less antiparasitic activity, active = 20 or less
# Conditions: 1 µM; 72 h
# Summary of the method: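 Toxoplasma gondii RH-2F1 tachyzoites expressing β-galactosidase (5 × 10^3 per well) were used to infect HFF cells at 5 × 10^3 cells/well in 96-well plates for 3 h in D2 medium. Cells then received compound at 1 μM for 72 h at 37°C in 5% CO2, were lysed for 15 min, and were given CPRG, with absorbance at 570 nm read after 30 min. Survival denotes this signal as a percentage of DMSO-treated infected controls. Each value reflects 2 or more biological replicates.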
row,Compound,parasite survival
1,CCCCc1ccc(C(=O)O)nc1,54.6% (inactive)
2,CCc1cc(O)c(Oc2ccc(C(N)=O)cc2F)cc1F,71.5% (inactive)
3,CC(C)(C)c1cc(C(=O)/C(C#N)=N/Nc2cccc(Cl)c2)no1,37.6% (inactive)
4,CCN(CC)S(=O)(=O)c1ccc(Cl)c(C(=O)Nc2sc3c(c2C#N)CCCC3)c1,44% (inactive)
5,O=C(Cn1cnc2ccccc2c1=O)Nc1ccccc1,57.7% (inactive)
6,CCOC(=O)Nc1cc(NC(C)CC(C)CN(CC)CC)c2nc(-c3ccccc3)c(-c3ccccc3)nc2n1 (stereo not given),7.01% (active)
7,CCCCCCCc1[nH]c2ccccc2c(=O)c1O,49% (inactive)
8,CCOC(=O)/C=C/[C@H](C[C@@H]1CCNC1=O)NC(=O)[C@H](CC)n1cccc(NC(=O)c2cc(C)on2)c1=O,63.3% (inactive)
9,CC[C@@]1(O)C(=O)OCc2c1cc1n(c2=O)Cc2cc3c(CN(C)C)c(O)ccc3nc2-1,50.5% (inactive)
10,CN(C)CCCNC(=O)c1ccc(-c2cc(O)c3ncccc3c2)cc1,81.2% (inactive)
11,NC(=O)c1ccccc1NC(=O)c1ccc(C(=O)Nc2ccccc2C(N)=O)cc1,39.5% (inactive)
12,O=C(CCc1ccc2c(c1)OCO2)NCc1ccc(-c2ccccc2F)cc1,54.9% (inactive)
13,COc1c(NC(=O)[C@H]2CC[C@@H](COc3ccc([N+](=O)[O-])cc3)CC2)c(F)cc2c(=O)c(C(=O)O)cn(C3CC3)c12,47.7% (inactive)
14,CCC[C@H](NC(=O)[C@@H]1[C@H]2CCC[C@H]2CN1C(=O)[C@@H](NC(=O)[C@@H](NC(=O)c1cnccn1)C1CCCCC1)C(C)(C)C)C(=O)C(=O)NC1CC1,46.8% (inactive)
15,CC(C)CCN1C(=O)C(C2=NS(=O)(=O)c3cc(NS(C)(=O)=O)ccc3N2)=C(O)[C@@H]2[C@H]3CC[C@H](C3)[C@@H]21,72.3% (inactive)
16,Clc1cc2nc(C3CCNCC3)n(Cc3ccc(CNCCc4c[nH]cn4)cc3)c2cc1Cl,66.5% (inactive)
17,CN1CCN(c2ccc3[nH]c(-c4ccc5[nH]c(-c6ccc(O)cc6)nc5c4)nc3c2)CC1,35.3% (inactive)
18,CSC[C@H]1CN(Cc2c[nH]c3c(N)ncnc23)C[C@@H]1O,45.9% (inactive)
19,CC(C)(C)c1ccc(C(=O)NC(=O)N2CCCc3ccccc32)cc1,49.9% (inactive)
20,Cn1c2ccccc2c(=O)c2c(O)cccc21,49.5% (inactive)

row,Compound,parasite survival
1,Cc1cc(C)n(O)c(=O)c1,49.3% (inactive)
2,O=[N+]([O-])/C(Br)=C/c1ccc(Br)o1,26.6% (inactive)
3,CCCC(=O)OCCc1ccccc1,57% (inactive)
4,O=C(NC12CC3CC(CC(C3)C1)C2)c1cc2ccccc2[nH]1,14.7% (active)
5,CSc1ccc2c(c1)C(N1CCN(C)CC1)Cc1ccccc1S2 (stereo not given),34.5% (inactive)
6,Oc1cccc(C(Nc2nccs2)c2ccc3cccnc3c2O)c1 (stereo not given),2.96% (active)
7,O=C(O)/C=C/C=C/c1cccc(Oc2cc(Cl)cc(Cl)c2)c1,36.2% (inactive)
8,Cc1onc(-c2ccccc2)c1-c1ccc(S(N)(=O)=O)cc1,74% (inactive)
9,Cc1[nH]c2ccccc2c1CC(=O)N[C@@H](Cc1ccccc1)C(=O)N(C)c1ccccc1,83.1% (inactive)
10,Nc1nnc(-c2ccc(Cl)cc2)s1,59.9% (inactive)
11,OCCCCn1cnc2c(O)nc(NCc3ccc(Cl)c(Cl)c3)nc21,59.7% (inactive)
12,O=S(=O)(Nc1ccccc1)c1ccc(NC(=S)Nc2ccccc2)cc1,47.2% (inactive)
13,CC(C)C(=O)N[C@H]1[C@H]([C@H](O)[C@H](O)CO)OC(C(=O)O)=C[C@@H]1N=[N+]=[N-],72.6% (inactive)
14,COc1cc(Cc2cnc(N)nc2N)c2c(c1OC)OC(C1CC1)C=C2 (stereo not given),10.4% (active)
15,CCN(CC)CCn1c(=N)n(CC(O)COc2ccc(Cl)cc2Cl)c2ccccc21 (stereo not given),26.7% (inactive)
16,Cc1nc2ccc(Oc3ccccc3)cc2c2c1CCN2CCc1ccccc1,8.56% (active)
17,COc1ccc(CNC(=O)C2CCN([C@H](C)c3cccc4ccccc34)CC2)cc1,52% (inactive)
18,CNCC(=O)OCc1cccnc1N(C)C(=O)OC(C)[n+]1cnn(C[C@](O)(c2cc(F)ccc2F)[C@@H](C)c2nc(-c3ccc(C#N)cc3)cs2)c1 (stereo not given in full),35.6% (inactive)
19,Oc1ccc(NCc2ccccc2OCc2ccccc2)cc1,39.5% (inactive)
20,CC(=N)N1CC[C@H](SC2=C(C(=O)O)N3C(=O)[C@@H]([C@@H](C)O)[C@H]3C2)C1,53.7% (inactive)
